# CYP2C19 act: increases human CYP2C19 enzyme activity. P33261. recombinant CYP2C19, luciferin-H EGE luminescence; hits give high values; 0 = fully inhibited enzyme, 1 = untreated enzyme. activation factor at 5 µM. 96,000 tested, under 10 active;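 active means activation factor of at least 2 at 5 µM in the primary screen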
# Target sequence (P33261 whole entry, looked up): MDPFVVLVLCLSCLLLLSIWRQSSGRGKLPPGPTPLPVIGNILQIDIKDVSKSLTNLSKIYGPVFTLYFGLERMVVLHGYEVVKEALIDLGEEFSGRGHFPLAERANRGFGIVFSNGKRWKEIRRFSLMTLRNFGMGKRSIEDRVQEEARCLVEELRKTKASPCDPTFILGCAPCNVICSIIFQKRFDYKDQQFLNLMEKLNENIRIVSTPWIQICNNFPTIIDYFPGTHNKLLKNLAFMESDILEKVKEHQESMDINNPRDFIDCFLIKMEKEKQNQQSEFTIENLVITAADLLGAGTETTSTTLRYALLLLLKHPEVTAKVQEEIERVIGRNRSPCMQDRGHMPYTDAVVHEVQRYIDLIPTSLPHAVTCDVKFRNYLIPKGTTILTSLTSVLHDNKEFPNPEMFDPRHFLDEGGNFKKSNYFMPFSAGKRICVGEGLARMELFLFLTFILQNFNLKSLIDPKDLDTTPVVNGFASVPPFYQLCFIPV
# PostGolgi ctrl: growth of the yeast control strain, post-Golgi counter-screen; efflux-deficient yeast background strain, growth absorbance A615, 16 h; 98,000 compounds, 5% hits; AID 738; inhibition, % at 10 µM
# CYP2C19 inh: blocks human cytochrome P450 2C19. inhibition, % at 5 µM. CYP2C19 Supersomes, luciferin-H EGE luminescence, 30 min. AID 778. 96,000 compounds, 21% hits;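 active means CYP2C19 inhibition above a set limit at 5 µM in the primary screen, cut at about 50% in these data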
# CYP2C9 activ: increases human cytochrome P450 2C9 activity; P11712; recombinant CYP2C9, luciferin-H conversion, luminescence; hits give high values; factor 1 = untreated enzyme, 0 = blocked; activation factor at 5 µM; 96,000 compounds, 1.4% hits; AID 1024;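 active means activation factor of 2 or more for CYP2C9 at a 5 µM dose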
# PostGolgi yeast: growth inhibition of a yeast mutant, post-Golgi transport screen. post-Golgi transport phenotypic cell assay. inhibition, % at 10 µM. 98,000 compounds, 0.9% hits;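 further: yeast cells grown in 1536-well plates; yeast grown about 18 h at 30C before absorbance read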
# CYP2C9 inh: human CYP2C9 inhibition | P11712 | CYP2C9 Supersomes, luciferin-H conversion, luminescence | inhibition, % at 5 µM | 96,000 compounds, 20% hits | AID 777;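 active means blocking of liver enzyme CYP2C9 beyond about 50% at 5 µM, limit read from the data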
# Numbers stand for hits; - = inactive; . = no result shown. Most compounds without a hit are left out; they make up all but 32% or so of the library. Unless noted, no stated cut-off is given here; in the data, active means inhibition above about 30%; inactive means the rest.
SMILES,CYP2C19 act,PostGolgi ctrl,CYP2C19 inh,CYP2C9 activ,PostGolgi yeast,CYP2C9 inh
CN(C)C(C(=O)NC1CCCCC1)c1ccc(Cl)cc1 (centres undefined),-,-,56,-,-,-
COC(=O)C1C(=O)C2=C(CC1C)NC(C)=C(C(=O)OC(C)C)C2c1ccc(C)o1 (centres undefined),-,-,-,-,-,59
Cc1cccc2[nH]c3c(N4CCN(C(=O)c5ccco5)CC4)ncnc3c12,-,-,89.6,-,-,-
COc1ccccc1NC(=O)COC(=O)CNC(=O)c1ccc(OC)c(OC)c1,-,-,-,-,-,-
CC(C)NC(=O)/C(=N\O)c1ccccc1,-,-,-,-,-,-
CCCCn1c(SCC(=O)N2CCOCC2)nnc1-c1cccs1,-,-,-,-,-,62.1
COCCCNc1nc2c(c(=O)[nH]c(=O)n2C)n1CCCc1ccccc1,-,-,70,-,-,-
COC(=O)c1cccc(Cn2nnc3ccccc3c2=O)c1,-,-,51.4,-,-,-
Cc1cc(NCCN2CCOCC2)n2nc(C)c(-c3ccccc3)c2n1,-,-,-,-,-,-
Cc1cc(NC(=O)CCC(=O)N(CCC(C)C)CC(=O)NCC2CCCO2)no1 (centres undefined),-,38,-,-,-,-
CCOc1ccc(C(=O)Nc2c3c(nn2-c2cccc(C)c2C)CS(=O)C3)cc1 (centres undefined),-,-,-,-,-,-
CCn1ncc(/C=N\NC(=O)c2cc(-c3ccc(C)cc3C)nc3ccccc23)c1C,-,-,89.6,-,-,96.8
O=C(CSc1cn(Cc2ccccc2)c2ccccc12)Nc1nccs1,-,-,95.9,-,-,98.7
CC(C)(C)C(=O)Nc1nc(-c2ccc3c(c2)OCO3)cs1,-,-,92,-,-,94
CCOC(=O)C(=CNc1cc(C)nn1-c1ccc(C)cc1)C(=O)OCC,-,-,-,-,-,65
C=CCNC(=O)C1=NOC(CNC(=O)c2c(-c3ccccc3Cl)noc2C)C1 (centres undefined),-,-,-,-,-,-
Cn1nnnc1SCC(=O)NC(=O)Cc1ccccc1,-,-,-,-,-,-
COc1cc(/C=C2/N=C(c3ccccc3F)OC2=O)cc(Cl)c1OS(C)(=O)=O,-,-,-,-,-,-
COCC(C)NS(=O)(=O)c1ccc(OC)cc1 (centres undefined),-,-,61,-,-,-
CCn1c(SCC(=O)c2cc(C)n(C)c2C)nnc1-c1ccccc1,-,-,100,-,-,-
C/C(CC(=O)Nc1cc(C)ccn1)=N\NC(=O)COc1cccc(C)c1,-,-,-,-,-,-
c1ccc(-c2c(-c3ccccc3)n(Cc3ccco3)c3ncnc(NCCCn4ccnc4)c23)cc1,-,94,100,-,96,100
CCCC(C)NC(=O)c1ccc2[nH]c3c(c2c1)CC(C)CC3 (centres undefined),-,-,-,-,-,51.2
Cc1ccc(NCCC(=O)c2cccc([N+](=O)[O-])c2)c(C)c1,-,-,75.4,-,-,-
CCN(Cc1ccncc1)C(=O)c1cccs1,-,-,-,-,-,-
SMILES,CYP2C19 act,PostGolgi ctrl,CYP2C19 inh,CYP2C9 activ,PostGolgi yeast,CYP2C9 inh
COc1ccc(N2C(=O)CC(c3ccc(OC(C)C)cc3)C2=O)cc1 (centres undefined),-,-,-,-,-,-
Cc1onc(-c2ccccc2Cl)c1C(=O)Nc1nnc(-c2ccc(F)cc2)s1,-,35.5,-,-,-,-
O=C(c1ccc(F)cc1)N1CCCCC(Sc2nnnn2-c2ccccc2)C1=O (centres undefined),-,45,73,-,-,74
O=c1c(F)cn(C2CCCO2)c(=O)n1Cc1c(Cl)cccc1Cl (centres undefined),-,-,66.1,-,-,-
CC(C)c1cccc(C(C)C)c1OCCCCN1CCCC1,-,-,-,-,-,-
COc1ccccc1N1CCN(Cc2cccs2)CC1,-,-,93.5,-,-,-
Cn1c(=O)[nH]c2sc3c(c2c1=O)CC(C)(C)OC3,-,-,-,-,-,-
CCCCOc1cccc(C(=O)N(Cc2cccs2)C2CCS(=O)(=O)C2)c1 (centres undefined),-,-,-,-,-,-
COc1ccc(OCCCC(=O)Nc2nncs2)cc1,.,-,.,.,-,.
Cc1cc(-c2cccnc2)c(C#N)c(SCc2cccc(F)c2)n1,-,-,69,-,-,-
COc1cccc(NC(=O)C(C#N)Cc2ccncc2)c1 (centres undefined),-,-,99.8,-,-,77.4
CCCCc1c(C)c(C#N)c2nc3ccccc3n2c1Nc1c(C)n(C)n(-c2ccccc2)c1=O,-,-,-,-,-,-
N#Cc1nc(-c2ccco2)oc1N1CCC(C(N)=O)CC1,-,-,-,-,-,-
CCc1nc(OCC(=O)c2ccccc2)c(C#N)c2c1COC(C)(C)C2,-,-,-,-,-,-
O=S1(=O)CC(O)C(Nc2ccccc2Cl)C1 (centres undefined),-,-,-,-,-,-
COc1ccc(Nc2ncnc3c2cnn3Cc2ccccc2)cc1OC,-,-,84.4,-,-,73.0
CCN(CC)S(=O)(=O)c1ccc(NC(=O)c2ccccc2N(C)S(C)(=O)=O)cc1,-,-,-,-,-,61.3
Cc1cc(C)c(C#N)c(N2CCN(CCOc3ccc(Cl)cc3)CC2)n1,-,32,-,-,-,-
COc1cc(NC(=O)c2cc3nc(-c4ccccc4)cc(-c4ccccc4)n3n2)cc(OC)c1OC,-,-,-,-,-,64
CC1(C)C(=O)C2(CCCCC2)C(=O)OC1c1ccc(O)cc1 (centres undefined),-,-,77,-,-,60
COC(=O)c1ccccc1NC(=O)c1noc2c1CC(C(C)(C)C)CC2 (centres undefined),-,-,-,-,-,-
CCN(CC)S(=O)(=O)c1cccc(C(=O)NC(Cc2c[nH]c3ccccc23)c2nnc3n2CCCCC3)c1 (centres undefined),-,-,-,-,-,-
Nc1ccc(C23CC4CC(CC(O)(C4)C2)C3)cc1,-,-,91.0,-,-,-
Cc1nnc(SCC(=O)N2c3ccccc3Sc3ccccc32)n1N,-,-,-,-,-,-
C/C(=N\NS(C)(=O)=O)c1ccccc1,-,-,-,-,-,-
SMILES,CYP2C19 act,PostGolgi ctrl,CYP2C19 inh,CYP2C9 activ,PostGolgi yeast,CYP2C9 inh
CCOc1ccc2nc(SCC(=O)NCc3ccc4c(c3)OCO4)[nH]c2c1,-,-,-,-,-,68
O=C(OCC(=O)c1cccs1)c1ccccc1,-,-,-,-,-,-
CCn1nc(C)cc1-c1n[nH]c(=S)n1N,-,-,-,-,-,-
Cc1nn(C)c(C)c1S(=O)(=O)N(CC(=O)Nc1ccc2c(c1)OCO2)c1ccc(C(C)C)cc1,.,-,.,.,-,.
Cc1ccc2cc(CN(CCCN3CCOCC3)C(=O)NC3CCCCC3)c(=O)[nH]c2c1C,.,-,.,.,-,.
CCNC(=S)NNC(=O)c1cccc(Br)c1,-,-,-,-,-,-
Cc1sc2nc3c(C(=O)N4CCN(c5ccccn5)CC4)cccn3c(=O)c2c1C,-,-,-,-,-,-
CC(C)c1ccc(N2C(=O)CSC23C(=O)N2CCCc4cccc3c42)cc1 (centres undefined),-,-,-,-,-,-
